Compounds with a hit are over-represented: about 5.3% of the library has one in this group of screens.
ALR H2O2 inh = inhibitors of human ALR sulfhydryl oxidase, primary screen, biochemical, H2O2 detection, HRP-luminol luminescence, single point; AID 485317, 2010; purified ALR, DTT oxidation; FAD-linked sulfhydryl oxidase ALR (Homo sapiens), P55789; actives 3.8% (n = 290,000); inhibition, % (no concentration beside the values);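 active = mean replicate inhibition above about 79%, with every replicate also reaching it, limit read from the data; inconclusive = only one of the two criteria met; inactive = mean below limit and not every replicate reaching it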
Target sequence (P55789 whole entry, looked up): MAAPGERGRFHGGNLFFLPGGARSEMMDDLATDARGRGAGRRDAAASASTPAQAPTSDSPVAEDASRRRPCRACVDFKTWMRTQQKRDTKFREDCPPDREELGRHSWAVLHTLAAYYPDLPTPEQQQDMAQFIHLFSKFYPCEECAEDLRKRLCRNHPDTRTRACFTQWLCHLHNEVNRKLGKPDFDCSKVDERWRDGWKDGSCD
HIF act = HIF pathway transcriptional activators, primary screen, cell-based, U2OS HRE-luciferase, luminescence. U2OS HRE-luciferase reporter; normalized: DMSO 0%, desferrioxamine 100%. actives 0.32% (n = 300,000). activation, % at 7.5 µM (by protocol). AID 1910, 2009;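 active = mean activation of at least 10% of the iron chelator positive control signal, with at least half of replicates also reaching 10%; inconclusive = mean and replicate majority disagree about reaching 10%; inactive = mean and most replicates under 10%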
SUMO Mot1 rescue = yeast Mot1-301 growth rescue at high temperature, primary screen, SUMOylation pathway inhibitor project, S. cerevisiae, ATP luminescence, 38.5C | S. cerevisiae Mot1-301 growth rescue; percent above DMSO median, 100 means doubled | actives 1% (n = 320,000) | growth rescue, % at 18.8 µM;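 active = every valid replicate shows activation above 250% relative to neutral control wells; inactive = the rest, any valid replicate at or below 250%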
PfM18AAP inh = PfM18AAP inhibitors, malaria aminopeptidase, primary screen, biochemical, QFRET, recombinant enzyme; inhibition, % at 7.35 µM; actives 1.2% (n = 290,000); H-Glu-NHMec fluorogenic cleavage; M18 aspartyl aminopeptidase (Plasmodium falciparum 3D7);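 active = inhibition above the campaign mean inhibition over all tested compounds plus 3 SD, cut at about 28% in these data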
Hits are given with their value; . = inactive; ? = inconclusive; / = no result given; + = active, no number.

SMILES	ALR H2O2 inh	HIF act	SUMO Mot1 rescue	PfM18AAP inh
CC(C)N(C(=O)CSc1nnc(Cn2nnc3ccccc32)n1C)C(C)C	/	.	.	.
Cc1noc(C)c1C(=O)Nc1c(F)cc(F)cc1Br	.	.	.	.
Cc1ccccc1-n1c(-c2ccco2)n[nH]c1=S	.	.	.	30
Cc1cccc(NC(=O)c2cc(-c3ccccn3)nc3ccccc23)c1C	.	.	.	.
O=C(Nc1ccc(Nc2ccccc2)cc1)C(Cl)Cl	91.9	.	.	.
Cc1cccc(CSc2nn3c(=O)c(C)nnc3s2)c1	98.7	.	.	.
NNC(=O)c1ccc(CSc2nc3ccccc3s2)cc1	.	.	.	.
COc1ccc(NC(=O)c2ccc3c(=O)n(CC4CCCO4)c(=S)[nH]c3c2)c(OC)c1 (configuration not stated)	/	.	.	.
COc1ccc(NC(=O)CSc2nc3nc(C)cc(C)c3c(=O)[nH]2)cc1	.	.	.	.
O=C(N/N=C/c1cc(Cl)ccc1O)c1cccnc1	/	.	.	.
O=C(O)c1cc(S(=O)(=O)N2CCN(C(c3ccccc3)c3ccccc3)CC2)ccc1Cl	87	.	.	.
CCc1ccccc1N/C(=N\S(=O)(=O)c1ccccc1)C(F)(F)F	/	.	.	.
Cc1cc(SCNC(=O)c2ccccc2)nc(C(C)C)n1	98	.	.	.
Cn1c(=O)c(=O)n(C)c2cc(S(=O)(=O)CCC(=O)NCc3ccccc3)ccc21	99	.	.	.
C=CCN1C=C/C(=C\C=C(C#N)C#N)c2ccccc21	/	.	.	.
COc1cccc(C(=O)NNC(=O)CCN2CCN(c3ccccc3)CC2)c1	85.8	/	.	/
O=c1c2sc3ccccc3c2[nH]c(=S)n1CCN1CCOCC1	96	.	.	.
O=C(CSc1ncccn1)Nc1ncc(C(F)(F)F)cc1Cl	.	.	.	.
COCCNc1nnc(SCC(=O)NC2CCCCC2)s1	.	/	.	/
C/C(=N/NC(=O)c1cnccn1)c1cccs1	.	.	.	.
Nc1c(C(=O)Nc2ccc3c(c2)OCCO3)nnn1Cc1cccc(F)c1	.	.	.	/
O=C(COC(=O)c1cccc(C(=O)OCC(=O)NCc2ccc(F)cc2)n1)NCc1ccc(F)cc1	.	.	.	.
O=C(NNc1ccccn1)C(=O)NNS(=O)(=O)c1ccc(F)cc1	99	.	.	.
COc1ccc(-c2nc(CSCC(=O)NCC3CCCO3)c(C)o2)cc1OC (configuration not stated)	98.3	.	.	.
CC(CCC(C)C(C)(C)C)[C@@H]1CC[C@H]2C3C[C@H](OS(O)(=S)=S)[C@H]4C[C@H](OS(O)(=S)=S)[C@@H](OS(O)(=S)=S)C[C@]4(C)[C@H]3CC[C@]12C (some centres not stated) (tested in a mixture with another compound)	98	/	+	/
SMILES	ALR H2O2 inh	HIF act	SUMO Mot1 rescue	PfM18AAP inh
COc1cc2[nH]c3ccccc3c2cc1C	81	.	.	/
CN1C(=O)CC(NNC(=O)c2ccc(Cl)cc2)C1=O (configuration not stated)	89.6	.	.	.
CC(C)(C)NC(=O)CCN(/N=C/c1ccccc1F)C1=NS(=O)(=O)c2ccccc21	.	.	312	.
COc1cc(C(=S)N2CCC(C)CC2)ccc1O	89.6	.	.	.
COC(=O)C1(C)NC(c2ccc(O)cc2)C2C(=O)N(c3ccc(C)cc3)C(=O)C21 (configuration not stated)	.	.	.	.
Cc1ccc(S(=O)(=O)N2CCN(C(=O)C3CCN(C(=O)c4ccc(F)cc4)CC3)CC2)c(C)c1	.	.	.	/
Cc1nn(CCCC(=O)N2CCN(c3ccc(F)cc3)CC2)c(C)c1[N+](=O)[O-]	/	.	.	.
O=S(=O)(Nc1ccc(N2CCCCC2)cc1)c1cccc2cccnc12	98	.	.	.
COc1ccc(N2CCN(CCNC(=O)CCS(=O)(=O)c3cccc4nsnc34)CC2)cc1	94	.	.	.
Nc1ccc2nc(SCc3ccccc3F)sc2c1	99	.	.	.
CCOCCCNC(=O)/C(C#N)=C/c1ccccc1F	.	.	.	.
Cc1ccc(N=C2CSC(=O)N2)cc1	.	.	.	.
COc1ccc2nc(NCc3ccccc3)[nH]c2c1	95	.	.	.
CCCCCCc1c(O)nc(SCCN2CCOCC2)[nH]c1=O	.	.	.	.
CN(C)CCCN(Cc1ccccc1)C(=S)Nc1cccc(C(F)(F)F)c1	.	.	.	.
CCN1C=C(Cc2ccccc2C)C2=C(C1)C(c1ccccc1C)C(C#N)=C(N)O2 (configuration not stated)	.	.	.	.
COc1ccc(-c2nnc(SCC(=O)NCC3CCCO3)o2)cc1 (configuration not stated)	.	.	.	.
Cc1nnc2sc(SCC(=O)Nc3ccc(Cl)cc3)nn2c1=O	93.0	.	.	.
C=CCn1c(N)c(C(=O)NCc2ccco2)sc1=S	98	.	.	.
COc1ccc2nc(NCCO)[nH]c2c1	/	.	.	.
COc1cc(-c2nc3ccccc3nc2-c2ccc(O)c(OC)c2)ccc1O	98.9	.	.	.
COc1c(OC)c(O)c2c(=O)c(O)c(-c3ccccc3)oc2c1OC	.	.	.	.
C/C(=N\Nc1ccc([N+](=O)[O-])cc1[N+](=O)[O-])C(C)(C)C(C(=O)O)C(=O)O	83	.	.	.
c1ccc(Nc2cccc3c(Nc4ccccc4)cccc23)cc1	/	.	.	.
Cc1noc(-c2ccc(C(F)(F)F)cc2)c1NC(=O)Nc1ccc(Cl)cc1	.	.	.	.
SMILES	ALR H2O2 inh	HIF act	SUMO Mot1 rescue	PfM18AAP inh
CC(CN1CCN(c2ccccc2)CC1)c1ccccc1 (configuration not stated)	98	.	.	.
O=C(NN1CC(C(=O)OCc2ccccc2F)CC1=O)c1ccccc1 (configuration not stated)	.	.	.	.
O=C(O)C1CCN(C(=O)COc2ccc(Br)cc2)CC1	.	.	.	.
COc1ccc(N2C(=O)CSC2c2cccc(F)c2)cc1 (configuration not stated)	/	.	.	.
COc1cc(/C=N/NC(=O)c2cccc(S(=O)(=O)N3CCCC3)c2)ccc1O	98.7	.	.	/
CC(C)CC(OC(=O)CC1Sc2ccccc2NC1=O)C(=O)NC1CCCC1 (configuration not stated)	.	.	.	.
CC(C)(C)C1=CC=C(C(C)(C)C)C(=O)C1=O	.	.	.	.
Cn1c(=O)c(Oc2cc(Cl)cc(Cl)c2)nc2ccccc21	97.8	.	.	.
COc1ccc(N2CCN(C(=O)CS(=O)Cc3nc(-c4ccc(OC)c(OC)c4)oc3C)CC2)cc1 (configuration not stated)	.	.	.	.
Cc1ccc2[nH]cc(CCNC(=O)Nc3ccccc3)c2c1	98	.	.	.
